Inconclusive results are not listed. Values without a mark were called inactive. The source made the active and inactive calls. Calls come from the whole dose curve; as a rule, active = well fitted activation curve with a large enough effect; inconclusive = small, poorly fitted or top-dose-only effect; inactive = flat fitted curve, though single readings scatter.
assay: qHTS assay to identify small molecule phospholipidosis (PLD) inducers (AID 1259344); conditions: HepG2 phospholipidosis, LipidTOX Red imaging, 24 h; series mostly up to 38.3 µM; PLD induction: at the top concentration
Text: National Center for Advancing Translational Sciences [NCATS]
Drug-induced Phospholipidosis (PLD) caused by cationic amphiphilic drugs is characterized by the appearance of unicentric or multicentric-lamellar bodies when viewed under electron microscope. Electron microscopy is the gold standard method for PLD detection, however, this method is time-consuming and labor intensive, making it unsuitable for evaluating a large set of compounds. A cell-based phospholipidosis assay has been developed using the LipidTox reagent in HepG2 cells and miniaturized into a 1536-well plate format. Drug induced phospholipid accumulation is stained with the LipidTox dyes in red color which then is determined using an automated high content screening system.
HepG2 cells are dispensed at 900 cells/3 uL/well into Collagen I-coated 1536-well black-wall/clear-bottom assay plates (Greiner Bio-One, Monroe, NC) using the Multidrop Combi 8 channel dispenser (Thermo Fisher, Waltham, MA, USA). The assay plates are incubated at 37 C for 4 hours to allow the cell attachment. 3 uL of 1:500 LipidTOX Red dye is added using the dispenser, and then 23 nL compounds are added via a Wako Pintool station (Wako Automation, San Diego, CA). Amiodarone, a known PLD inducer, was used as a positive control and DMSO was used as a negative control. The assay plates were then incubated at 37 C for 24 hours.
For fixations, 4 uL of 8% paraformaldehyde fixative solution containing 10 ug/mL Hoechst 33342 in Dulbecco's phosphate-buffered saline (DPBS) is added using a Kalypsys washer/dispenser (Kalypsys, San Diego, CA, USA). After incubation at room temperature for 30 min, the assay plates are washed once with DPBS using a Kalypsys washer/dispenser. The assay plates are then sealed and stored at 4 C before imaging. The fluorescence intensities (595 nm excitation, 615 nm emission for LipidTOX; 352 nm excitation, 461 nm emission for Hoechst 33342) are measured using an ImageXpress Micro Widefield High Content Screening System (Molecular Devices, Sunnyvale, CA, USA) with a 20x Plan Fluor objective. Images are acquired for one site in each well and analyzed with the MetaXpress software (Molecular Devices) using the Transfluor module. Several algorithmic outputs, such as pit count per well, pit count per cell, pit integrated intensity per well, and pit integrated intensity per cell, are used for quantitative image analysis for PLD.
% is set by controls: 0 for no effect and ±100 for the full control effect.

| SMILES | PLD induction | outcome |
| --- | --- | --- |
| C[C@@H]1O[C@@H](OC[C@H]2O[C@@H](Oc3c(-c4ccc(O)c(O)c4)oc4cc(O)cc(O)c4c3=O)[C@H](O)[C@@H](O)[C@@H]2O)[C@H](O)[C@H](O)[C@H]1O | 1.83% |  |
| NS(=O)(=O)c1cc2c(cc1Cl)NC=NS2(=O)=O | 3.65% |  |
| Oc1ccc(OCc2ccccc2)cc1 | -0.332% [at 15.5 µM] |  |
| Cn1c([N+](=O)[O-])cnc1COC(N)=O | -1.07% |  |
| CC1Cc2ccccc2N1NC(=O)c1ccc(Cl)c(S(N)(=O)=O)c1 (stereo not drawn) |  | inactive |
| CCCCCCCCCC(=O)O | -4.31% |  |
| CC(C)n1c(/C=C/[C@@H](O)C[C@@H](O)CC(=O)O)c(-c2ccc(F)cc2)c2ccccc21 | -2.6% |  |
| CS(=O)(=O)c1ccc([C@@H](O)[C@@H](CO)NC(=O)C(Cl)Cl)cc1 | -0.292% [at 15.5 µM] |  |
| CC1(C)O[C@@H]2C[C@H]3[C@@H]4C[C@H](F)C5=CC(=O)CC[C@]5(C)[C@H]4[C@@H](O)C[C@]3(C)[C@]2(C(=O)CO)O1 | 0.604% [at 15.5 µM] |  |
| C[C@@H](O)[C@H]1C(=O)N2C(C(=O)O)=C(S[C@@H]3CN[C@H](C(=O)N(C)C)C3)[C@H](C)[C@H]12 | -0.667% |  |
| CC(=O)[C@@]1(O)CC[C@H]2[C@@H]3CCC4=CC(=O)CC[C@]4(C)[C@H]3CC[C@@]21C | 2.61% |  |
| NCCNCCNCCNCCN | -0.814% |  |
| CS(=O)(=O)Nc1ccc([N+](=O)[O-])cc1Oc1ccccc1 | -0.112% [at 15.5 µM] |  |
| S=c1nc[nH]c2nc[nH]c12 | 9.06% |  |
| COC(=O)Nc1nc2ccc(Sc3ccccc3)cc2[nH]1 | 14.3% [at 15.5 µM] |  |
| CC1CC(OC(=O)c2ccccc2O)CC(C)(C)C1 (stereo not drawn) | 3.16% |  |
| O=S(=O)(O)CCS | -0.332% |  |
| Cc1cc(NS(=O)(=O)c2ccc(N)cc2)no1 | -0.297% |  |
| c1ccc2ccccc2c1 | 0.0357% |  |

| SMILES | PLD induction | outcome |
| --- | --- | --- |
| NC(=O)NNc1ccccc1 |  | inactive |
| Cc1cc(O)cc(C)c1Cl | 1.89% |  |
| O=C1N=C(O)CN1/N=C/c1ccc(-c2ccc([N+](=O)[O-])cc2)o1 | -0.327% |  |
| OC[C@@H](O)[C@H](O)[C@H](O)[C@@H](O)CO |  | inactive |
| CN(CCOc1ccc(CC2SC(=O)NC2=O)cc1)c1ccccn1 (stereo not drawn) | -0.0201% |  |
| O=C1O[C@H](CO)[C@@H](O)[C@H](O)[C@H]1O | -0.626% |  |
| CC1=C(CC(=O)O)c2cc(F)ccc2/C1=C\c1ccc(S(C)=O)cc1 (stereo not drawn) | -0.144% |  |
| CCOC(=O)[C@H](CCc1ccccc1)N[C@@H](C)C(=O)N1Cc2ccccc2C[C@H]1C(=O)O | -1.62% |  |
| CCC(=O)O | -1.36% |  |
| CNC[C@H](O)[C@@H](O)[C@H](O)[C@H](O)CO | -1.38% |  |
| C=C1CC[C@H](O)CC1=C/C=C1\CCC[C@]2(C)[C@@H]([C@H](C)/C=C/[C@H](C)C(C)C)CC[C@@H]12 | 15% |  |
| NCCc1ccc(O)c(O)c1 | -0.456% |  |
| O=C(O)c1cc(-c2ccccc2)nc2ccccc12 |  | inactive |
| COC(=O)c1ccccc1O | -0.562% |  |
| CC#C[C@]1(O)CC[C@H]2[C@@H]3CCC4=CC(=O)CCC4=C3[C@@H](c3ccc(N(C)C)cc3)C[C@@]21C | 8.12% |  |
| CC(=O)Nc1ccc(C(=O)O)cc1 | -0.484% |  |
| Nc1cc(-c2ccncc2)c[nH]c1=O | -0.809% |  |
| CC1=C(/C=C/C(C)=C/C=C/C(C)=C/CO)C(C)(C)CCC1 | 1.36% |  |
| Nc1nc2ncc(CNc3ccc(C(=O)N[C@@H](CCC(=O)O)C(=O)O)cc3)nc2c(=O)[nH]1 | -0.17% |  |

Reference: PubChem BioAssay (Tox21)
